This note sets out measurements from ChEMBL document CHEMBL2218924, “A broad activity screen in support of a chemogenomic map for kinase signalling research and drug discovery” (Biochem J, 2013).

Experiment [1] addresses Insulin receptor (Homo sapiens) (UniProt P06213). Particulars: at 10 µM.
The target is the same in experiment [2]. To be noted: at 1 µM.
For experiment [3] the target is unchanged. Particulars: at 10 µM. The source holds these as a separate data set.
For experiment [4], the target named is Interleukin-1 receptor-associated kinase 1 (Homo sapiens) (UniProt P51617). Particulars: at 1 µM.
The target is the same in experiment [5]. To be noted: at 10 µM.
The target of experiment [6] is T1, Interleukin-1 receptor-associated kinase 4 (Homo sapiens) (UniProt Q9NWZ3).
T1 sequence (whole entry): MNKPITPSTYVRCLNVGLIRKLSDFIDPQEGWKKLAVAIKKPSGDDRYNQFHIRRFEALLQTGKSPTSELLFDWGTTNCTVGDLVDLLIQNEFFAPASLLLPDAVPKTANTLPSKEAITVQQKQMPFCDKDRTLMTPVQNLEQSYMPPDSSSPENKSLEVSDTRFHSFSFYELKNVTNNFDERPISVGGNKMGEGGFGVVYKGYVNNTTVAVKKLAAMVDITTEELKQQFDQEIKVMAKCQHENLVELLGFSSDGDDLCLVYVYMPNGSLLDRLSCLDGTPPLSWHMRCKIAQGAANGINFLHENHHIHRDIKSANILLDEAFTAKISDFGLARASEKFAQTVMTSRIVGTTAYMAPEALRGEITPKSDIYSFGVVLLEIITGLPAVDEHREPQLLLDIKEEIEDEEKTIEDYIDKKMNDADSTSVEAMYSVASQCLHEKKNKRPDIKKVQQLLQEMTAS
To be noted: at 1 µM.

In experiment [7] the target is T1, Interleukin-1 receptor-associated kinase 4 (Homo sapiens). To be noted: at 10 µM.
Experiment [8] deals with Insulin receptor-related protein (Homo sapiens) (UniProt P14616). To be noted: at 1 µM.
Sequence of Insulin receptor-related protein (Homo sapiens) (P14616 27-742 limits assumed): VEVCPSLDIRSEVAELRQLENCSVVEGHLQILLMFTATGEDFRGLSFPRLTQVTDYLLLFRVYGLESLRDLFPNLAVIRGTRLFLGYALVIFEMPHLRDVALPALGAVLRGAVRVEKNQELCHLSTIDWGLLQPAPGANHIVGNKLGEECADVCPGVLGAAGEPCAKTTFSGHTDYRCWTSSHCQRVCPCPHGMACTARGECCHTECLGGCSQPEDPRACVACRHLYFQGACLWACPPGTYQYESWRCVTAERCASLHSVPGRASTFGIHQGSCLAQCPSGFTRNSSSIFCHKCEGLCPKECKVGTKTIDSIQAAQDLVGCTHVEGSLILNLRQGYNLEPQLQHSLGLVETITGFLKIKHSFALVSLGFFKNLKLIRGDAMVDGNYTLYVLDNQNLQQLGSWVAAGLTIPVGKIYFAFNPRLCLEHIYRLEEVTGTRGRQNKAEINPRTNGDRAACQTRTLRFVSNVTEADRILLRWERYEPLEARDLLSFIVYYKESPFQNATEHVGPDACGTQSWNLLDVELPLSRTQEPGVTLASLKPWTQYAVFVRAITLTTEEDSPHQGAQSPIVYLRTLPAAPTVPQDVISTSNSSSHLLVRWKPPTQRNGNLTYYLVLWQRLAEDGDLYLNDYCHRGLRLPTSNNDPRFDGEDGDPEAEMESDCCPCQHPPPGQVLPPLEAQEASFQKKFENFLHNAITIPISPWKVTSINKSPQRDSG
Sequence of Insulin receptor-related protein (Homo sapiens) (P14616 747-1297 limits assumed): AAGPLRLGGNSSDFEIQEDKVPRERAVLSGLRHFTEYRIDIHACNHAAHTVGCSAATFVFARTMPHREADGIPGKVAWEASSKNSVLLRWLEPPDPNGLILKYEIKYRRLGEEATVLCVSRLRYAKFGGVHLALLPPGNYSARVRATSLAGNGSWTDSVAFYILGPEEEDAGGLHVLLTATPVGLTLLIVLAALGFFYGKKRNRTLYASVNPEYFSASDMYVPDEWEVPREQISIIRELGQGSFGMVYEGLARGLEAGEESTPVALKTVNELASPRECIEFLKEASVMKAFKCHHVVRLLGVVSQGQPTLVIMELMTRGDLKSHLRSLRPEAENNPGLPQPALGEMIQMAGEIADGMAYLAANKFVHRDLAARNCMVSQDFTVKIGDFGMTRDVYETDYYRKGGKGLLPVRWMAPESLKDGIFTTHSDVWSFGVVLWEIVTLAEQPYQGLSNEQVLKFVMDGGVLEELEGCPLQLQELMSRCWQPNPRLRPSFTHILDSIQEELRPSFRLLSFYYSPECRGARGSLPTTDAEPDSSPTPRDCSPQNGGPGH
The target is the same in experiment [9]. To be noted: at 10 µM.
Experiment [10] has as its target T2, Tyrosine-protein kinase ITK/TSK (Homo sapiens) (UniProt Q08881).
T2 sequence (whole entry): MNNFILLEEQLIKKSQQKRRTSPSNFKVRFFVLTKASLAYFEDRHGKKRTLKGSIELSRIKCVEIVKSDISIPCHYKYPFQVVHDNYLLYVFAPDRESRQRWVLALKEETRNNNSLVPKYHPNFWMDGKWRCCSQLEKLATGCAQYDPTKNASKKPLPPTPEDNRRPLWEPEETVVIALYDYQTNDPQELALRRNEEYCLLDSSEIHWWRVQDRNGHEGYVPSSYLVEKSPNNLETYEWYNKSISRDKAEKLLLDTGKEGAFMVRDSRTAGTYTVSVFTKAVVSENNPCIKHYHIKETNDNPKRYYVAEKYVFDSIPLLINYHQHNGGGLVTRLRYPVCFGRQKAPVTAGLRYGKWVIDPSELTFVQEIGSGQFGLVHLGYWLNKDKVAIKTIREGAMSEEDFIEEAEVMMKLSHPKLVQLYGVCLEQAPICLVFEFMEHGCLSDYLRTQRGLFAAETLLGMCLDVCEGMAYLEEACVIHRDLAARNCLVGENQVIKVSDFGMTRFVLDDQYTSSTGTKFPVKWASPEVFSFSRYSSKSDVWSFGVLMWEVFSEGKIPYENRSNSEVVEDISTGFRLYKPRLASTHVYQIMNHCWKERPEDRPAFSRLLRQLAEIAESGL
Particulars: at 1 µM.

The target in experiment [11] is T2, Tyrosine-protein kinase ITK/TSK (Homo sapiens). To be noted: at 10 µM.
The target of experiment [12] is Tyrosine-protein kinase JAK2 (Homo sapiens) (UniProt O60674). To be noted: at 1 µM.
Sequence of Tyrosine-protein kinase JAK2 (Homo sapiens) (O60674 whole entry): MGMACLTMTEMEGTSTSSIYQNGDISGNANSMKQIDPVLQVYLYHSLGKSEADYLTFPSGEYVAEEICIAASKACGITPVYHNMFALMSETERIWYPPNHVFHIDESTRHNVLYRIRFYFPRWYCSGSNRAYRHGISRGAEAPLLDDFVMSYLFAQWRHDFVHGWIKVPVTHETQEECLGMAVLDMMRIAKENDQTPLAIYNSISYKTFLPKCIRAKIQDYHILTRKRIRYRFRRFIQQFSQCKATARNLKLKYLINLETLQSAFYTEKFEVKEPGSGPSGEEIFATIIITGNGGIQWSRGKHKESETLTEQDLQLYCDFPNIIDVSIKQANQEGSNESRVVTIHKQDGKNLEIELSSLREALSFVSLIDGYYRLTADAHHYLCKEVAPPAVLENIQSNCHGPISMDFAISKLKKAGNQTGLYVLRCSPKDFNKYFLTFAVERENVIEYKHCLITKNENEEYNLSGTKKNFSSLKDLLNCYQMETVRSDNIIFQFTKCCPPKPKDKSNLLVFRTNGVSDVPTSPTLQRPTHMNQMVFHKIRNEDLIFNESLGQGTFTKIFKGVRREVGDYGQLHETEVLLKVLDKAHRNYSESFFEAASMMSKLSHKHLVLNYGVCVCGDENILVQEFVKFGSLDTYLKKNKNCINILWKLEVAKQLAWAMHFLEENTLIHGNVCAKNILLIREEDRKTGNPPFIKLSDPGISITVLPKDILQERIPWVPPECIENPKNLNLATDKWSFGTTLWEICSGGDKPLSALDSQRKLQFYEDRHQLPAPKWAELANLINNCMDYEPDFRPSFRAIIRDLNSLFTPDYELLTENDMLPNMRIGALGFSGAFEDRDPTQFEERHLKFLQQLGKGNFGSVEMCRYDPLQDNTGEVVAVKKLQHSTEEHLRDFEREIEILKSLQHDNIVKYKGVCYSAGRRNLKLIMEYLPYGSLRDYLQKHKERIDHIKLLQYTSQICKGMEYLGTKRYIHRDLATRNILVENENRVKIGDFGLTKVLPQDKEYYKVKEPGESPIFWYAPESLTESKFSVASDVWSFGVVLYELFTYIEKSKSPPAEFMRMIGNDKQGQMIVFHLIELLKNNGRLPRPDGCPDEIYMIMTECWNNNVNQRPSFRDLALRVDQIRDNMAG
Experiment [13] has the same target. To be noted: at 10 µM.
For experiment [14], the target named is T3, Tyrosine-protein kinase JAK3 (Homo sapiens) (UniProt P52333).
T3 sequence (whole entry): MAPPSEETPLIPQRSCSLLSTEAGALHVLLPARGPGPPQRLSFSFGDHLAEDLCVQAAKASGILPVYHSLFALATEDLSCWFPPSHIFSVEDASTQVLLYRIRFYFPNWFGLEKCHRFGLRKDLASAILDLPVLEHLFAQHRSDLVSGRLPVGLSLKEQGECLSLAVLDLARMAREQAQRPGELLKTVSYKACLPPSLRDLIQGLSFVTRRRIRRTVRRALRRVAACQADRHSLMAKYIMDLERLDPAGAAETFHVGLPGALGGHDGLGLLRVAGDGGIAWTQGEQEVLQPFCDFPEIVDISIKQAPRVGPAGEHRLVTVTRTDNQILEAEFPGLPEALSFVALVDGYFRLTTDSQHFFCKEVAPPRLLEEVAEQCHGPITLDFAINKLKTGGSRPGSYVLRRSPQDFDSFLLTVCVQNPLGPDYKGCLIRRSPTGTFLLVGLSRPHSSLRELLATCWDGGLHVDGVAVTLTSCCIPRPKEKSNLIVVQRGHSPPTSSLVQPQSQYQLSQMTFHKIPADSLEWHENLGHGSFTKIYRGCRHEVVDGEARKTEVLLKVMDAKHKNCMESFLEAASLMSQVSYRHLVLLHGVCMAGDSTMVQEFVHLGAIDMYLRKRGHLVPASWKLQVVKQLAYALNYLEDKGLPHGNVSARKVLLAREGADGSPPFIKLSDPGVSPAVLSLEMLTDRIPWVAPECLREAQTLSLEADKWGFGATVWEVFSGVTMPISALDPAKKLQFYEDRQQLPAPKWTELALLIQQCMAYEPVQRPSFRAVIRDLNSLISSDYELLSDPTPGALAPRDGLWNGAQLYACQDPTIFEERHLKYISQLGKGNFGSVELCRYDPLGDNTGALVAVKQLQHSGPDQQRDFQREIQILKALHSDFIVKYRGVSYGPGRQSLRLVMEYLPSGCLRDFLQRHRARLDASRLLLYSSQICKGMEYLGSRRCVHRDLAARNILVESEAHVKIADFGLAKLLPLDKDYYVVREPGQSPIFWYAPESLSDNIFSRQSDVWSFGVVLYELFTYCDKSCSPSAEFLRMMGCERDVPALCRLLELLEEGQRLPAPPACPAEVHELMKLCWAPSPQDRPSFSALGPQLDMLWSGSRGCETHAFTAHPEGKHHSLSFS
Particulars: at 1 µM.

Experiment [15] deals with T3, Tyrosine-protein kinase JAK3 (Homo sapiens). Particulars: at 10 µM.
For experiment [16], the target named is Mitogen-activated protein kinase 8 (Homo sapiens) (UniProt P45983). To be noted: at 1 µM.
Sequence of Mitogen-activated protein kinase 8 (Homo sapiens) (P45983 whole entry): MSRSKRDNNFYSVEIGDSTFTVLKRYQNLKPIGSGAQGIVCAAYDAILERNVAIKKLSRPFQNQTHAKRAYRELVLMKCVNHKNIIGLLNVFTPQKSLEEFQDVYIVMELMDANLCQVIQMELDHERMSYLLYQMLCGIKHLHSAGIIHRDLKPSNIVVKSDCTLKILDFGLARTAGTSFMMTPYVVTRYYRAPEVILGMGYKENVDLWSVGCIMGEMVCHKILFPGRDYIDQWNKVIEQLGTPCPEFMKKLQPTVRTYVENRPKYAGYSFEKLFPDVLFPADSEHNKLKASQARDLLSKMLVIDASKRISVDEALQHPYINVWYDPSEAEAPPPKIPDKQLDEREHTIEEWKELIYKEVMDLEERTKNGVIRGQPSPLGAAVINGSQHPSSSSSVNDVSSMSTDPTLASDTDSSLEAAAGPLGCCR
The target is the same in experiment [17]. To be noted: at 10 µM.
Experiment [18] concerns the target Mitogen-activated protein kinase 9 (Homo sapiens) (UniProt P45984). Particulars: at 1 µM.
For experiment [19] the target is unchanged. To be noted: at 10 µM.
For experiment [20], the target named is Mitogen-activated protein kinase 10 (Homo sapiens) (UniProt P53779). To be noted: at 1 µM.

Sequence of Mitogen-activated protein kinase 9 (Homo sapiens) (P45984 whole entry, looked up): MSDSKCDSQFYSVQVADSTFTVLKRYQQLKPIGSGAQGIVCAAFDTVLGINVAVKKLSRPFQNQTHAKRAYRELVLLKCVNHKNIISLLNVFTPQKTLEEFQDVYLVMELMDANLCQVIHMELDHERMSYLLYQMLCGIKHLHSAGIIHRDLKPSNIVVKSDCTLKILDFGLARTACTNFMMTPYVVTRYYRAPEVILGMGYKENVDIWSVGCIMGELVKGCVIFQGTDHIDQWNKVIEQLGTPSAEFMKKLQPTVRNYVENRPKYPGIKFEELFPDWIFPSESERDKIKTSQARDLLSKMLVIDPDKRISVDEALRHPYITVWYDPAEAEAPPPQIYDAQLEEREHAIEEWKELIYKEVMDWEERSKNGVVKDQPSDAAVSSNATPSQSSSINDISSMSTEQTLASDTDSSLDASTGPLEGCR
Sequence of Insulin receptor (Homo sapiens) (P06213 28-758 limits assumed): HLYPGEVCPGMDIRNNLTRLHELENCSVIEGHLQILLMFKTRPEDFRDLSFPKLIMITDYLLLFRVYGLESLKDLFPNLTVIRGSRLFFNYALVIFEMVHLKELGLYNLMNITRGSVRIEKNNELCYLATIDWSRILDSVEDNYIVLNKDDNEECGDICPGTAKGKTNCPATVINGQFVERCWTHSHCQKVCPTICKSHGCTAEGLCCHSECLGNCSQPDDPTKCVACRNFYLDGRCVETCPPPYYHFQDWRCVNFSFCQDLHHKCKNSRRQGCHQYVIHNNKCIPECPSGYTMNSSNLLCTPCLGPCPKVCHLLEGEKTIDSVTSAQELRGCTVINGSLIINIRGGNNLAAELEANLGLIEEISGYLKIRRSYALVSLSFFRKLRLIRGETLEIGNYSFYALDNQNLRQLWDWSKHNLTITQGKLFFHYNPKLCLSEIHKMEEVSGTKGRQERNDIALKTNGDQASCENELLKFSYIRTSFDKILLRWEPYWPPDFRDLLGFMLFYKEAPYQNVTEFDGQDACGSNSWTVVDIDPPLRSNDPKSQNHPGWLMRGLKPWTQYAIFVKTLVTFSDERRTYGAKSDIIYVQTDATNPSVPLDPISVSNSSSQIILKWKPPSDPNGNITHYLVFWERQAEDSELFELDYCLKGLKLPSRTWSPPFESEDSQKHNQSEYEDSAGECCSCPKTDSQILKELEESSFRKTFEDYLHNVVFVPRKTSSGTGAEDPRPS
Sequence of Insulin receptor (Homo sapiens) (P06213 763-1382 limits assumed): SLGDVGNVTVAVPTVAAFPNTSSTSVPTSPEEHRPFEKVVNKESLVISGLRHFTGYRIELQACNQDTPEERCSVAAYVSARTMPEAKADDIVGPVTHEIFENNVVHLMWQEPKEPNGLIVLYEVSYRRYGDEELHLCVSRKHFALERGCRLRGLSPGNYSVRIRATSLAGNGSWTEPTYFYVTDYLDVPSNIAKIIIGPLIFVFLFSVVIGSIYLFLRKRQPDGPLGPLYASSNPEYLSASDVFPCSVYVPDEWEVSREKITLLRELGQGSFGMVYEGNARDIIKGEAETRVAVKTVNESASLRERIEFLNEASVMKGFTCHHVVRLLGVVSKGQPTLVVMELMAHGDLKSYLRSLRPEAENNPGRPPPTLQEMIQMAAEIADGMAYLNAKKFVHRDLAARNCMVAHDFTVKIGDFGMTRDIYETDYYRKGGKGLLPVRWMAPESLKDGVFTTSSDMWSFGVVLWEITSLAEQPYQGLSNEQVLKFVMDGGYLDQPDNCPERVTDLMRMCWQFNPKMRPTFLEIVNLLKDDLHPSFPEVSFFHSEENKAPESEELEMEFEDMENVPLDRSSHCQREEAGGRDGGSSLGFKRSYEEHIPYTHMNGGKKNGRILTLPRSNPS

For the molecule `CO[C@H]1[C@@H](OC)C[C@H](C)[C@@H](OC)C2=CC(=O)C=C(NC(=O)/C(C)=C/C=C/[C@H](OC)[C@@H](OC(N)=O)/C(C)=C/[C@@H]1C)C2=O`, the residual activity in [1] is 117%; in experiment [2], 100%; in experiment [3] it was 112%; in [4], 106%; in experiment [5] it was 94%; in experiment [6], 107%. Also, the residual activity in experiment [7] was 99%; in experiment [8], 133%; in experiment [9] it was 79%; in [10], 106%; in experiment [11] it was 107%; in experiment [12] it was 114%. Besides, the residual activity in [13] came out at 97%; in experiment [14], 94%; in experiment [15] it was 63%; in experiment [16], 120%; in experiment [17] it was 89%; in [18], 114%. The residual activity came to 100% in [19] and 113% in experiment [20].

On to `CO[C@H]1C[C@@H]2CC[C@@H](C)[C@@](O)(O2)C(=O)C(=O)N2CCCC[C@H]2C(=O)O[C@H]([C@H](C)C[C@@H]2CC[C@@H](O)[C@H](OC)C2)CC(=O)[C@H](C)/C=C(\C)[C@@H](O)[C@@H](OC)C(=O)[C@H](C)C[C@H](C)/C=C/C=C/C=C/1C`, for which the residual activity in [1] was 89%; in experiment [2], 92%; in [3], 101%; in experiment [4], 74%; in experiment [5], 71%; in experiment [6], 107%. Further, the residual activity was found to be 154% in experiment [7]; 126% in experiment [8]; 99% in experiment [9]; 101% in experiment [10]; 113% in experiment [11]; 101% in experiment [12]. The residual activity was determined as 160% in experiment [13]; 103% in experiment [14]; 124% in [15]; 107% in [16]; 90% in experiment [17]; 111% in experiment [18]. The residual activity in experiment [19] worked out at 96%; in experiment [20] it was 108%.

`Oc1ccc(Nc2nc(-c3ccc(Cl)cc3)cs2)cc1`: the residual activity was found to be 133% in [1]; 108% in experiment [2]; 103% in experiment [3]; 100% in experiment [4]; 111% in experiment [5]; 108% in [6]. Moreover, the residual activity stood at 97% in experiment [7]; 115% in [8]; 85% in experiment [9]; 104% in experiment [10]; 95% in [11]; 106% in experiment [12]. Moreover, the residual activity stood at 97% in experiment [13]; 95% in [14]; 122% in experiment [15]; 106% in [16]; 101% in experiment [17]; 101% in [18]. Besides, the residual activity in [19] is 113%; in experiment [20], 108%.

In the case of `Cc1ccc(NC2=CC(=O)c3sc(C)nc3C2=O)cc1`, the residual activity amounted to 90% in [1]; 102% in experiment [2]; 96% in experiment [3]; 105% in experiment [4]; 110% in experiment [5]; 85% in experiment [6]. For the same molecule, the residual activity in experiment [7] was determined as 86%; in experiment [8], 118%; in experiment [9], 108%; in experiment [10], 105%; in [11], 101%; in [12] it was 97%. In addition, the residual activity in experiment [13] worked out at 104%; in [14] it was 113%; in experiment [15], 107%; in experiment [16], 112%; in experiment [17], 92%; in experiment [18], 100%. The residual activity in [19] stood at 106%; in experiment [20], 83%.

Regarding `O=[N+]([O-])c1ccc(-c2nc(-c3ccc(F)cc3)c(-c3ccncc3)[nH]2)cc1`, the residual activity in experiment [1] stood at 109%; in [2] it was 105%; in [3], 95%; in experiment [4], 107%; in experiment [5], 108%; in [6], 104%. In addition, the residual activity amounted to 97% in [7]; 124% in [8]; 98% in experiment [9]; 108% in experiment [10]; 98% in experiment [11]; 99% in experiment [12]. Besides, the residual activity worked out at 101% in [13]; 118% in experiment [14]; 108% in experiment [15]; 102% in experiment [16]; 98% in experiment [17]; 68% in experiment [18]. The residual activity in [19] is 59%; in experiment [20], 8%.

As to `CC[n+]1c(/C=C/N(C)c2ccccc2)n(-c2ccccc2)c2ccc(-c3nc4ccccc4s3)cc21`, the residual activity in experiment [1] is 86%; in [2], 100%; in [3], 92%; in experiment [4], 96%; in experiment [5], 92%; in experiment [6], 113%. Further, the residual activity came out at 78% in experiment [7]; 111% in experiment [8]; 87% in [9]; 101% in [10]; 92% in experiment [11]; 121% in [12]. Also, the residual activity in experiment [13] is 150%; in [14] it was 118%; in experiment [15], 149%; in [16] it was 119%; in [17] it was 95%; in experiment [18], 113%. The residual activity in experiment [19] is 102%; in experiment [20], 91%.

`O=C(Nc1cccc(Nc2cc(Nc3cccc(C(F)(F)F)c3)ncn2)c1)C1CC1`: the residual activity in [1] was determined as 94%; in [2] it was 97%; in [3], 106%; in experiment [4], 95%; in [5], 96%; in experiment [6], 97%. Moreover, the residual activity was found to be 80% in [7]; 117% in experiment [8]; 63% in experiment [9]; 105% in [10]; 95% in [11]; 116% in experiment [12]. The residual activity came to 138% in [13]; 106% in experiment [14]; 115% in [15]; 107% in [16]; 83% in experiment [17]; 104% in experiment [18]. For the same molecule, the residual activity in [19] is 103%; in [20], 82%.
